{"source": "PubChem BioAssay (Tox21)", "note": "The source made the active and inactive calls. The call rests on the fitted dose curve; in most records, active means well fitted inhibition curve with a large enough effect in the repeat runs (not every such curve was filed as active); inconclusive means weak or mixed curves; inactive means flat fitted curve, though single readings scatter.", "data": [{"biological_target": "Thyrotropin-releasing hormone receptor (Homo sapiens) (UniProt P34981)", "sequence (P34981 whole entry, looked up)": "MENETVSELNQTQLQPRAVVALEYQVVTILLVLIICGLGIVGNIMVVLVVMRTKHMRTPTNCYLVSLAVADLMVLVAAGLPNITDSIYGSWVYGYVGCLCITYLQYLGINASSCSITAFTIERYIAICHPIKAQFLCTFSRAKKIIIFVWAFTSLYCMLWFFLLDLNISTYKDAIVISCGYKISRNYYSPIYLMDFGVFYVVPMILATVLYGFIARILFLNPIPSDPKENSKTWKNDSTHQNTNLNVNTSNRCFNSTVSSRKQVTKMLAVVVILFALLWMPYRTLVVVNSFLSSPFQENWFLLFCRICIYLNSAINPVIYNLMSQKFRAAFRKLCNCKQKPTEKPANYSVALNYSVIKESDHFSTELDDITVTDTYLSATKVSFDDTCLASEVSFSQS", "test": "qHTS assay to identify small molecule antagonists of the thyrotropin-releasing hormone receptor (TRHR) signaling pathway (AID 1346877)", "settings": "TRHR-HEK293, TRH-induced calcium fluorescence, antagonist mode; series mostly up to 51.3 µM", "source_text": "National Center for Advancing Translational Sciences [NCATS]\nNIH Chemical Genomics Center [NCGC]\nU.S. Environmental Protection Agency [EPA]\nNational Institutes of Environmental Health Sciences [NIEHS]\nNational Toxicology Program [NTP]\nU.S. Food and Drug Administration [FDA]\nThyrotropin-releasing hormone (TRH) receptor (TRHR) is a G-protein-coupled receptor which binds the tripeptide thyrotropin releasing hormone. TRHR is found in the brain and, when bound by TRH, acts (through phospholipase C) to increase intracellular inositol trisphosphate. It plays a crucial role in the anterior pituitary where it controls the synthesis and secretion of thyroid stimulating hormone and prolactin. The TRHR-Hek293 assay is a cell-based assay, and it has the potential to screen G protein-coupled receptors. A compound/drug can either activate (agonist) or suppress (antagonist) GPCRs that can be monitored by levels of intracellular calcium. In this assay, the Tox21 10K compound library was screened to identify potential TRHR antagonists.\nTox21 Assay Protocol Summary:\nThe TRHR-Hek293 cells were dispensed at 1500cells/4uL/well in 1536-well black-clear bottom plates using a Multidrop dispenser. After the assay plates were incubated at a 37 C/5% CO2 incubator for 18 hours, 4 uL of Dye-Loading Solution was added to each well. The plates were incubated at 37 C for 2 hours. For agonist mode, 23 nL of compounds dissolved in DMSO, positive controls or DMSO only was transferred to the assay plate by a pin tool. The fluorescence intensity in the plates was measured using FDSS 7000EX kinetic plate reader for 3 min at 1 sec intervals. For antagonist mode, 23 nL of compounds dissolved in DMSO, positive controls or DMSO only was transferred to the assay plate by a pin tool. After 5 min incubation at room temperature, 1 uL of TRH was added on the top of the cell/compound mixtures to achieve a final agonist concentration of 1 nM. The fluorescence intensity in the plates was measured using FDSS 7000EX kinetic plate reader for 3 min at 1 sec intervals. Each test compound was measured at 15 concentrations and in triplicates.", "values": [{"smiles": "Nc1c(Cl)c(Cl)nc(C(=O)O)c1Cl", "outcome": "inactive"}, {"smiles": "Cc1cc(Cl)ccc1O", "outcome": "inactive"}, {"smiles": "CC(C)OC(=O)Nc1cccc(Cl)c1", "outcome": "inactive"}, {"smiles": "Clc1ccc(Cl)cc1", "outcome": "inactive"}, {"smiles": "CCN(CC)CCO", "outcome": "inactive"}, {"smiles": "CCCCCCCCCl", "outcome": "inactive"}, {"smiles": "CC(Oc1ccc(Cl)cc1Cl)C(=O)O", "note": "(stereo not given)", "outcome": "inactive"}, {"smiles": "C#CC(C)(C)NC(=O)c1cc(Cl)cc(Cl)c1", "outcome": "inactive"}, {"smiles": "CN(C)CCO", "outcome": "inactive"}, {"smiles": "NCCc1ccc(O)cc1", "outcome": "inactive"}, {"smiles": "c1ccc(OP(Oc2ccccc2)Oc2ccccc2)cc1", "outcome": "inactive"}, {"smiles": "CON(C)C(=O)Nc1ccc(Cl)c(Cl)c1", "outcome": "inactive"}, {"smiles": "c1ccc(-c2ccccc2)cc1", "outcome": "inactive"}, {"smiles": "[O-][Cl+2]([O-])O", "outcome": "inactive"}, {"smiles": "CCNc1nc(NC(C)C)nc(SC)n1", "outcome": "inactive"}, {"smiles": "CC(C)C1(C)N=C(c2nc3ccccc3cc2C(=O)O)NC1=O", "note": "(stereo not given)", "outcome": "inactive"}, {"smiles": "c1ccc2c(c1)oc1ccccc12", "outcome": "inactive"}, {"smiles": "CN(N=O)c1ccccc1", "outcome": "inactive"}, {"smiles": "CCC[CH2][Sn]([Cl])([Cl])[Cl]", "outcome": "inactive"}, {"smiles": "C=CCO", "outcome": "inactive"}, {"smiles": "COP(N)(=O)SC", "note": "(stereo not given)", "outcome": "inactive"}, {"smiles": "COC(=O)c1ccccc1N", "outcome": "inactive"}, {"smiles": "[N-]=[N+]=[N-]", "outcome": "inactive"}, {"smiles": "CN=C=S", "outcome": "inactive"}, {"smiles": "NCC(O)c1ccc(O)cc1", "note": "(stereo not given)", "outcome": "inactive"}, {"smiles": "CC(=O)C=C(C)C", "outcome": "inactive"}, {"smiles": "COC(=O)NC(=S)Nc1ccccc1NC(=S)NC(=O)OC", "outcome": "inactive"}, {"smiles": "C=CC(N)=O", "outcome": "inactive"}, {"smiles": "O=C(NC(=O)c1c(F)cccc1F)Nc1cc(Cl)c(OC(F)(F)C(F)C(F)(F)F)cc1Cl", "note": "(stereo not given)", "outcome": "inactive"}, {"smiles": "Cn1cc(-c2ccccc2)c(=O)c(-c2cccc(C(F)(F)F)c2)c1", "outcome": "inactive"}, {"smiles": "Cc1ccc(N)cc1N", "outcome": "inactive"}, {"smiles": "CCOC(=O)c1ccccc1C(=O)OCC", "outcome": "inactive"}, {"smiles": "CC(NC(C)(C)C)C(=O)c1cccc(Cl)c1", "note": "(stereo not given)", "outcome": "inactive"}, {"smiles": "CCCN(CCC)c1c([N+](=O)[O-])cc(C(F)(F)F)cc1[N+](=O)[O-]", "outcome": "inactive"}, {"smiles": "CCCCCOC(=O)c1ccccc1C(=O)OCCCCC", "outcome": "inactive"}, {"smiles": "Cc1ccc(N)cc1Cl", "outcome": "inactive"}, {"smiles": "O=NN1CCCCCCC1", "outcome": "inactive"}, {"smiles": "O=S(=O)(c1ccc(O)cc1)c1ccc(O)cc1", "outcome": "inactive"}, {"smiles": "O=c1[nH]c2ccccc2c(=O)o1", "outcome": "inactive"}, {"smiles": "Cc1cccc([N+](=O)[O-])c1", "outcome": "inactive"}]}]}
